Screening results from PubChem BioAssay.
In the library only some 3.5% were active in any assay of this set; here they are far more common.
TR SRC2 fluor cs – alters Texas Red total fluorescence, flagging assay interference. TRb/SRC2 Texas Red total fluorescence interference. Potency, µM (top dose mostly 106 µM). hit rate 0.29% among 280,000. AID 1479; active = well fitted curve in either direction with a large enough effect; inconclusive = small, poorly fitted or top-dose-only effect
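Human TRβ ligand-binding domain (0.6 uM) and Texas Red SRC2 peptide (20 nM) in Tris buffer with 1 uM T3 and 5% DMSO were incubated with pinned compound for 5 hr at ambient temperature. Total fluorescence was computed as S + 2P (555/632 nm).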
Tau FP inhib – tau fibrillization inhibition (FP); hit rate 0.39% among 280,000; Potency, µM (series often up to 57.7 µM), usual class: inhibitors; K18 P301L tau heparin fibrillization, Alexa594 FP, 6 h; note: nearly all actives have a fitted effect of over 55% in size
Target sequence (P10636 561-689 P618L limits assumed): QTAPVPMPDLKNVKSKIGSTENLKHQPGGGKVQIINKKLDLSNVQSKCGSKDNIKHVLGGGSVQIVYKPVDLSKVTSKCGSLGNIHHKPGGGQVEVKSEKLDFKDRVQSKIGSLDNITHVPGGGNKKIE
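K18 P301L tau (15 uM unlabeled/0.24 uM Alexa 594-labeled, final) + compound + heparin 20 uM final; 100 mM NaOAc pH 7; 6 hr 37 C; ThT 30 uM final added, 1 hr RT; FP ex 555/em 632 nm.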
TRb SRC2 PPI – disrupts binding of human TR beta to SRC2; TRbeta-SRC2 peptide binding, fluorescence polarization; receptor liganded with 1 µM T3; Potency, µM (series often up to 106 µM), usual class: inhibitors; hit rate 0.065% among 280,000; AID 1469; note: nearly all actives have a fitted effect of over 50% in size
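Assay buffer: 20 mM Tris-HCl, 100 mM NaCl, 10% glycerol, 1 mM EDTA, 0.01% NP-40, 1 mM DTT, 1 uM T3, 5% DMSO; TRb LBD 0.6 uM, Texas Red SRC2 20 nM; FP after 5 hr.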
KDM4E inh – blocks human JMJD2E demethylase activity; B2RXH2; hit rate 1.6% among 230,000; AID 2147; Potency, µM (highest dose often 57.1 µM), hits mostly inhibitors; JMJD2E catalytic domain, FDH-coupled NADH fluorescence (FDH is formaldehyde dehydrogenase); note: nearly all actives have a fitted effect of over 50% in size
Target sequence (B2RXH2 1-337 limits assumed): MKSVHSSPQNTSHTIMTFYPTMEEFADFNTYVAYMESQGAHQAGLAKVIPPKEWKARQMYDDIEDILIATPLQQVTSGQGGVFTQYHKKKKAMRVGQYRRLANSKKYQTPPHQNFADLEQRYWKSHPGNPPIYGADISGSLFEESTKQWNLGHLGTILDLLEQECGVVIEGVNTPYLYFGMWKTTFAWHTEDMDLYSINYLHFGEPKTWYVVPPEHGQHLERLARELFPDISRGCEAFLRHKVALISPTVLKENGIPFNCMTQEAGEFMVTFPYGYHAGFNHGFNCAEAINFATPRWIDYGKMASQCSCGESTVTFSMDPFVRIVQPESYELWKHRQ
Tau fluor cs – counter-screen for tau fibril formation inhibitors; tau K18 P301L Alexa594 fluorescence, heparin fibrillization; Potency, µM (titrated, usually from 57.7 µM); hit rate 0.93% among 280,000; AID 1463; note: nearly all actives have a fitted effect of over 55% in size
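Human tau K18 P301L (15 uM unlabeled, 0.24 uM Alexa 594-labeled) in 100 mM sodium acetate pH 7 with 20 uM heparin, 6 hr at 37 C. ThT 30 uM added, 1 hr ambient; Alexa 594 FP and total fluorescence read at 555/632 nm.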
Tau fibril ThT – blocks human tau fibril formation measured by thioflavin T. P10636. recombinant tau K18 P301L, heparin-induced fibrillization, ThT fluorescence. hit rate 2.1% among 270,000. Potency, µM (top dose mostly 57.4 µM), usual class: inhibitors; note: nearly all actives have a fitted effect of over 55% in size
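Using a mix of unlabeled (15 uM) and Alexa 594-labeled (0.24 uM) tau K18 P301L, heparin-triggered fibrillization over 6 hr at 37 C was scored by ThT fluorescence.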
Of the large screens only hits and unclear results are named; the others gave an inactive call; [ ] = remark or other dose. Unless noted, calls come from the whole dose curve; as a rule, active = well fitted curve in the direction sought with a large enough effect; inconclusive = small, poorly fitted or top-dose-only effect, or another doubt; inactive = no such curve, though single readings can be large; an effect the other way counts as inactive or inconclusive.

COc1ccc(NCC(=O)Nc2ccc(Cl)cc2C)c(OC)c1	KDM4E inh inconclusive, Tau fluor cs inconclusive, Tau fibril ThT 32µM
O=C(O)c1ccc(N2C(=O)/C(=C/c3ccc(-c4ccc([N+](=O)[O-])cc4)o3)C=C2c2ccccc2)cc1	TR SRC2 fluor cs 35.5µM[fluorescent], Tau FP inhib inconclusive, Tau fluor cs inconclusive, Tau fibril ThT 4.47µM
COc1ccccc1C(=O)NCc1ccccn1	none
O=C(Nc1ccccc1F)Nc1cc(S(=O)(=O)N2CCOCC2)ccc1N1CCCC1	none
CC(C)NC(=S)N/N=C/c1c[nH]c2ccccc12	Tau FP inhib inconclusive, Tau fluor cs inconclusive, Tau fibril ThT inconclusive
Cc1ccc(NS(=O)(=O)c2ccc3c(c2)[C@H]2C=CC[C@H]2[C@@H](c2ccc(F)cc2)N3)cc1C	Tau fluor cs inconclusive, Tau fibril ThT inconclusive (no result: KDM4E inh)
O=C(NCc1ccccc1)c1ccc2nccnc2c1	none
COc1cc(/C=C/C(=O)OCC(=O)Nc2cc(S(=O)(=O)N3CCCCC3)ccc2C)ccc1O	KDM4E inh inconclusive, Tau fluor cs inconclusive
CCOC(=O)N1CCN(C(=O)CSCC(=O)Nc2nc(-c3ccc(OC)cc3)cs2)CC1	Tau fibril ThT inconclusive
COc1ccc(-n2nnnc2SCC(N)=O)cc1	none
CC(=O)Nc1sc2c(c1C(N)=O)CCC2	KDM4E inh inconclusive
COc1cc(C2Nc3cccc4cccc(c34)N2)cc(OC)c1OC(C)=O	Tau fluor cs inconclusive, Tau fibril ThT inconclusive
NC(=S)Cc1nc(-c2ccc(Cl)cc2)cs1	Tau FP inhib inconclusive, Tau fluor cs inconclusive, Tau fibril ThT 15.8µM
CC1=Nc2cccc3cccc(c23)N1	Tau FP inhib inconclusive, Tau fluor cs inconclusive, Tau fibril ThT 22.4µM
Cc1[nH]n(C2=NCCS2)c(=O)c1N=Nc1cccc(C(F)(F)F)c1	KDM4E inh inconclusive, Tau fibril ThT 13µM
CCCC1CCC(=NNC(=O)OC(C)(C)C)CC1 (configuration not stated)	none
CCCCNC(=O)C(CC)Sc1nc2sc(C(=O)OC)c(C)c2c(=O)n1N (configuration not stated)	KDM4E inh inconclusive
O=C(CSc1nnc(-c2ccncc2)o1)c1cccc([N+](=O)[O-])c1	Tau fibril ThT inconclusive
C=CCn1c(CNc2ccccc2)nnc1SCC(=O)N/N=C/c1ccccc1O	KDM4E inh 14µM
CCOC(=O)c1ccc(S(=O)(=O)NCC(c2ccc(N(C)C)cc2)c2c[nH]c3ccccc23)cc1 (configuration not stated)	none
CCN(CC)c1ccc(N=Cc2cc(Br)ccc2O)cc1	Tau FP inhib inconclusive, TRb SRC2 PPI 50.1µM, KDM4E inh inconclusive, Tau fluor cs inconclusive, Tau fibril ThT 15.8µM
N#Cc1c(N(CCO)CCO)nc(N)c2c(N)nc3c(c12)CC(=O)N3Cc1cccs1	Tau FP inhib inconclusive, KDM4E inh inconclusive, Tau fluor cs inconclusive, Tau fibril ThT 15.8µM
CCOC(=O)C1=C(Cc2ccc(F)cc2)C(=O)c2ccccc2C1=O	Tau FP inhib 15.8µM, KDM4E inh inconclusive, Tau fluor cs inconclusive, Tau fibril ThT 10µM
O=c1c(N2CCN(c3cccc(Cl)c3)CC2)csc2ccc(Cl)cc12	Tau fibril ThT 8.91µM (no result: KDM4E inh)
Cc1cc(C)nc(SC2=CS(=O)(=O)c3ccccc32)n1	Tau fibril ThT inconclusive
COc1ccc(C(=O)Nc2ccc(O)c3c(=O)cc(-c4cccc(Cl)c4)oc23)cc1	Tau fluor cs inconclusive
O=C(O)CSc1cc(C(=O)c2cc(F)ccc2O)cn2c(=O)c3c(-c4ccccc4)csc3nc12	Tau fibril ThT 28.2µM
COCCNc1cc(N2CCN(C3CCCCC3)CC2)c2noc3c2c1C(=O)c1ccccc1-3	Tau fibril ThT 11µM (no result: KDM4E inh)
CCc1ccc2occ(CC(=O)Nc3ccc(OC)c(Cl)c3)c2c1	TR SRC2 fluor cs 0.0891µM[quencher], Tau FP inhib inconclusive, Tau fluor cs 25.1µM[quencher], Tau fibril ThT inconclusive (no result: KDM4E inh)
COC(=O)C1=C(C)NC2=C(C(=O)c3ccccc32)C1c1cccc(OC)c1 (configuration not stated)	none (no result: Tau fibril ThT)
O=Nc1c(-c2c(O)[nH]c3ccccc23)[nH]c2ccccc12	Tau FP inhib inconclusive, Tau fluor cs 16µM[quencher], Tau fibril ThT 2.8µM
N[C@@H](COC(c1cccc(F)c1)c1ccccc1OCc1ccccc1)C(=O)O (some centres not stated)	none (no result: Tau FP inhib, KDM4E inh, Tau fluor cs, Tau fibril ThT)
Cc1ccc2nc(-c3ccc(NS(=O)(=O)c4ccccc4)cc3)sc2c1	none
